# Source: PubChem BioAssay (NCI)
# Where “and” joins values, the source holds several entries; their conditions need not be identical. Equal entries are not always repeated. About 79,000 compounds went through this panel and 15% of them were active in at least one assay; those are over-represented in the sample as a whole. Unmarked numbers belong to inactive results. Calls of active or inactive are those of the source. Rule as the data show it: active = growth inhibition above about 70%; inactive = the rest.
# Assays:
# [1] = NCI Yeast Anticancer Drug Screen. Data for the rad50 strain (AID 155);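 also: 0% = growth of vehicle-only cultures of the same strain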; conditions: S. cerevisiae rad50 strain growth inhibition, active compounds read high
# Outline: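 Genetically altered yeast (DNA repair pathway); compound treatment; growth inhibition vs vehicle ctrl.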
# [2] = NCI Yeast Anticancer Drug Screen. Data for the mec2-1 strain (AID 157); conditions: S. cerevisiae mec2-1 strain, active compounds read high
# Outline: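 Vehicle-treated cultures served as reference for growth inhibition of compound-exposed mec2-1 yeast.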
# [3] = NCI Yeast Anticancer Drug Screen. Data for the sgs1 mgt1 strain (AID 161);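 also: 0% = growth of cultures given vehicle only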; conditions: S. cerevisiae sgs1 mgt1 strain, active compounds read high
# Outline: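 Mutant yeast exposed to compound; growth scored against vehicle-only wells.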
# [4] = NCI Yeast Anticancer Drug Screen. Data for the cln2 rad14 strain (AID 165);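 also: 0% = growth equal to vehicle treated cultures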; conditions: S. cerevisiae cln2 rad14 strain, active compounds read high
# Outline: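 Each compound was tested on cln2 rad14 yeast. Inhibition of growth was calculated against vehicle-exposed controls.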
# [5] = NCI Yeast Anticancer Drug Screen. Data for the mlh1 rad18 strain (AID 175); conditions: S. cerevisiae mlh1 rad18 strain growth inhibition, active compounds read high
# Outline: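 Vehicle-treated cultures served as the reference for growth inhibition in a yeast strain carrying DNA damage repair alterations exposed to each compound.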
# [6] = NCI Yeast Anticancer Drug Screen. Data for the bub3 strain (AID 167); conditions: S. cerevisiae bub3 mutant strain, active compounds read high
# Outline: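 Yeast carrying a defined mutation is treated with each compound, and growth is compared with that of vehicle-exposed cells to give inhibition.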
# [7] = at 5.0 µM (retest, dose inferred, filed as 0.5)
# [8] = at 50.0 µM (retest, dose inferred, filed as 5.0)
Structure (SMILES),"growth inhibition [1, 7]","growth inhibition [1, 8]",growth inhibition ([1]; at 50.0 µM),"growth inhibition [2, 7]","growth inhibition [2, 8]",growth inhibition ([2]; at 50.0 µM),"growth inhibition [3, 7]","growth inhibition [3, 8]",growth inhibition ([3]; at 50.0 µM),"growth inhibition [4, 7]","growth inhibition [4, 8]",growth inhibition ([4]; at 50.0 µM),"growth inhibition [5, 7]","growth inhibition [5, 8]",growth inhibition ([5]; at 50.0 µM),"growth inhibition [6, 7]","growth inhibition [6, 8]",growth inhibition ([6]; at 50.0 µM)
C=CC1(c2ccc(-c3ccccc3)cc2)OCCO1,1%,14%,51.3%,2%,6%,41.5%,-4%,-10%,74.4% (active),19%,8%,7.15%,-17%,0%,49.5%,–,–,–
ClC(Cl)(Cl)C1=CC2c3ccccc3C1c1ccccc12,-14%,91% (active),89.7% (active),0%,91% (active),21.6%,-7%,91% (active),87.8% (active),-3%,90% (active),22.8%,-6%,92% (active),89.5% (active),–,–,–
CS(=O)(=O)OCCN(CCOS(C)(=O)=O)c1ccc(C=Nc2ccc3ccccc3c2)cc1,12%,80% (active),86.7% (active),47%,55%,73.2% (active),6%,45%,71.1% (active),–,–,–,–,–,–,-3%,6%,10.3%
Cc1ccc(NC(=O)CC2SC(N)=NC2=O)cc1C (stereo not drawn),-1%,-1%,87.5% (active),3%,8%,89.3% (active),-2%,5%,91.2% (active),8%,4%,80.2% (active),-1%,6%,90.3% (active),–,–,–
CC(=O)N1c2ccccc2Sc2ccc3ccc(C(=O)CCl)cc3c21,81% (active),97% (active),87.2% (active),83% (active),98% (active),90.5% (active),–,–,–,70% (active),97% (active),88.3% (active),65%,97% (active),87.8% (active),93% (active),97% (active),89.2% (active)
O=C(NC1CCN(Cc2ccccc2)CC1)c1ccccc1I,48%,73% (active),74.3% (active),38%,50%,39.9%,–,–,–,83% (active),82% (active),81% (active),73% (active),76% (active),80.8% (active),59%,64%,74% (active)
COc1ccc(Cc2coc3ccccc3c2=O)cc1OC,-1%,12%,-0.55%,2%,10%,-2.5%,1%,18%,18.4%,0%,3%,3.8%,-3%,12%,0.95%,23%,68%,71.1% (active)
CCOC(=O)c1ccc(NC(=O)O/N=C(/Cl)CCl)cc1,-14%,99% (active),41.2%,-5%,95% (active),83.8% (active),-22%,50%,55.3%,-10%,78% (active),57.2%,-5%,79% (active),69%,–,–,–
COc1ccc(-n2c3c(c4c(N)ncnc42)CCCC3)cc1,-2%,-4%,-21.3%,–,–,–,11%,-3%,-13%,-11%,43%,-33%,2%,-13%,-16.4%,-2%,-13%,-69.2%
O=C(O)CCCCCCCCCCOc1ccc(Cl)cc1Cl,–,–,–,-2%,-2%,99.1% (active),0%,-3%,94.3% (active),1%,-8%,5.5%,0%,-1%,98.2% (active),-1%,2%,99.3% (active)
CC(C)OC(=O)Oc1c(Cl)c(Cl)c(Cl)c(Cl)c1Cl,-3%,97% (active),62%,0%,99% (active),50.6%,–,–,–,5%,98% (active),15.9%,-1%,96% (active),56.8%,2%,99% (active),74.4% (active)
CCOC1=Cc2c(oc3c(C(C)(C)C)cc(OCC)cc23)OC(C(C)(C)C)=C1,–,–,–,22%,98% (active),85.3% (active),28%,97% (active),73.4% (active),13%,96% (active),75.7% (active),44%,94% (active),19.6%,32%,98% (active),78.7% (active)
OCC(O)C(O)C(O)C(O)C(O)CO (stereo not drawn),–,–,1% and 8% and 21.3%,–,–,0.1% and 6.15% and -9.7%,–,–,16.6% and 21.1% and 25.2%,–,–,-45.4% and -8.8% and -1.35%,–,–,10.2% and 22.1% and 10.4%,–,–,17.6% and -3.1% and 37.1%
N#Cc1c(-c2ccc(Cl)c(Cl)c2)c(-c2ccc(Cl)c(Cl)c2)nn(CCO)c1=O,–,–,–,44%,98% (active),97.6% (active),50%,97% (active),97.5% (active),39%,95% (active),96.8% (active),72% (active),96% (active),97.5% (active),43%,97% (active),96.3% (active)
CN(C)CC/C(=N\Nc1ccc(Cl)cc1Cl)c1ccccc1,–,–,–,79% (active),100% (active),99.5% (active),97% (active),100% (active),99.5% (active),95% (active),99% (active),99.2% (active),96% (active),100% (active),99.2% (active),96% (active),100% (active),99.5% (active)
O=C1OC(C(O)CO)C(O)=C1O (stereo not drawn),–,–,-17.1% and 7.7% and 12.5%,–,–,-25.8% and 0.65% and -15.2%,–,–,-4.15% and -7.6% and 14.5%,–,–,-0.75% and -1.55% and 7.15%,–,–,1.6% and 8.75% and 6.45%,–,–,-1.7% and -0.25% and -0.3%
COc1cc(/C=C2\CCOC2=O)ccc1O,–,–,1% and -1.15% and 3.7%,–,–,-1.45% and 31.7% and 1.8%,–,–,-7.55% and 1.8% and -18.2%,–,–,-9.15% and 14.1% and -3.85%,–,–,-5.35% and -1.3% and -13.3%,–,–,3.6% and 13.2% and 9.3%
N#CC(NNC(=O)c1ccccc1O)c1c(O)ccc2ccccc12 (stereo not drawn),-4%,59%,74.3% (active),–,–,–,-5%,50%,61.9%,16%,62%,41.4%,4%,82% (active),51.5%,17%,79% (active),56.1%
COC1OC(CO)C(O)C(O)C1O (stereo not drawn),–,–,-6.55% and -5.05% and -29.2%,–,–,-5.2% and 1.65% and -23.1%,–,–,-4.3% and -4.25% and -9.9%,–,–,16.9% and -53.9% and -37.4%,–,–,0.8% and 7.3% and -8.25%,–,–,-12.3% and 5.7% and -2.25%
O=C(Nc1cccc(C(F)(F)F)c1)C(Cl)=C(Cl)Cl,12%,99% (active),98.5% (active),–,–,–,0%,98% (active),98.5% (active),-8%,99% (active),97.8% (active),-2%,99% (active),98.7% (active),0%,98% (active),98.5% (active)
CN1c2ccccc2Sc2c1n[nH]c2-c1ccccc1,-1%,64%,–,-3%,79% (active),96.1% (active),0%,79% (active),98.8% (active),2%,68%,98% (active),-4%,91% (active),98.8% (active),-1%,95% (active),99% (active)
CC(C)SC(=S)Nc1cc(Cl)c(Cl)cc1Cl,–,–,–,6%,86% (active),99.5% (active),10%,98% (active),99.5% (active),-14%,91% (active),99.3% (active),1%,92% (active),99.3% (active),-4%,49%,98.9% (active)
COc1ccccc1NC(=O)O/N=C(/Cl)C(C)C,–,–,–,3%,70% (active),52%,-32%,71% (active),37.6%,40%,28%,31.9%,-24%,41%,41.1%,–,–,–
